GalR3 antagonist: blocks the human galanin receptor 3; O60755; HEK293 GalR3-CNG cAMP membrane potential fluorescence; galR3 body fused to GalR1 C-terminus; inhibition, % at 3 µM; 0.44% of 360,000 active; AID 651719;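 active = inhibition above the screen-wide average plus 3 SD, cut at about 13% in these data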;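 also: forskolin and galanin both at EC90 stimulate the cells; cAMP rise reported by CNG channel membrane potential dye signal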
Target sequence (O60755 1-299 limits assumed): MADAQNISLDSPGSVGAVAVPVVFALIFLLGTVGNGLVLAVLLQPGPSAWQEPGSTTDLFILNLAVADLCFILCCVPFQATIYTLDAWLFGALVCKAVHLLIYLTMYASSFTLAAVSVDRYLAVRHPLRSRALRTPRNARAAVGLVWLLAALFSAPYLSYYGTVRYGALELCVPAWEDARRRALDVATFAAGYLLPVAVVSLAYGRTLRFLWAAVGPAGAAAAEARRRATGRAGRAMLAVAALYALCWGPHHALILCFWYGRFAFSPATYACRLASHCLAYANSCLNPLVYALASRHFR
HIV Env fusion: inhibitors of HIV Env-mediated cell fusion; AID 651610; inhibition, % at 12.3 µM; 1.1% of 360,000 active; HeLa-JRFL Env/CEM21 cell fusion, luciferase;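 active = mean replicate inhibition score of at least 50 and every replicate individually at or above 50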
Gli-Sufu antag: antagonists of Gli-Sufu signaling; Sufu-KO-LIGHT fibroblasts, Gli luciferase reporter luminescence; inhibition, % at 5 µM; 0.74% of 340,000 active; AID 588413;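 active = inhibition above about 55%, limit read from the data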
COUP-TFII inh: NR2F2 (human) inhibition, primary screen | inhibition, % at 8.6 µM | 0.7% of 370,000 active | HEK293T NGFI-A luciferase reporter, luminescence | P24468;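 active = inhibition above a per-plate cutoff, mean inhibition of test wells between control levels plus 3 SD, cut at about 38% in these data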;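 also: cells cotransfected with COUP-TFII expression vector driving the NGFI-A reporter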
aDG glyco act: alpha-DG glycosylation activation. activation, % at 10 µM. 0.22% of 360,000 active. Pro5-aDG cells, alpha-DG glycosylation AlphaScreen (IIH6); 0% Pro5, 100% B10-LARGE cell signal. AID 624168;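 active = activation of at least 8% versus controls, or a plate z-score of at least 8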;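 also: Pro5 are CHO cells carrying HIG-tagged alpha-DG that lacks glycosylation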
VP16 Luc counter: VP16 inhibition counter-screen for COUP-TFII; shares compounds with COUP-TFII inh; AID 687007; 25% of 2,500 active; HEK293 Gal4-VP16 luciferase reporter, luminescence; inhibition, % at 8.5 µM; in the data active = inhibition above about 13%
COUP-TFII conf: COUP-TFII (NR2F2) inhibition, confirmation assay | shares compounds with COUP-TFII inh | HEK293 NGFI-A luciferase reporter, luminescence | inhibition, % at 8.5 µM | 45% of 2,500 active;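 active = mean inhibition over three repeats above a set limit taken from the earlier primary screen, cut at about 38% in these data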
Each line names hits and unclear results; the compound was inactive in the other large screens (follow-up assays come after a bar, where shown). An excerpt weighted towards active compounds, which were near 2.1% of everything screened.

C[C@@H]1O[C@@H](O[C@@H]2C=C3CC[C@@H]4C(CC[C@]5(C)[C@@H](c6ccc(=O)oc6)CC[C@]45O)[C@@]3(C)CC2)[C@H](O)[C@H](O)[C@H]1O (stereo not given in full)	GalR3 antagonist 33, HIV Env fusion 93, COUP-TFII inh 73 | VP16 Luc counter 55 | COUP-TFII conf 81
CCCOP(=O)(O)c1c([N+](=O)[O-])cc(C(F)(F)F)cc1[N+](=O)[O-] (tested in a mixture with another compound)	none (no result: HIV Env fusion)
CC(C)COC(=O)c1ccccc1C(=O)OCC(C)C	none (no result: HIV Env fusion)
CC1=CC2OC3CC4OC(=O)C=CC=CC(C(C)O)OCC(O)C(C)CC(=O)OCC2(CC1O)C4(C)C31CO1 (stereo not given)	HIV Env fusion 83, Gli-Sufu antag 90, COUP-TFII inh 90 | VP16 Luc counter 23 | COUP-TFII conf 93
Cc1nc(-c2cccc(CN(C)C(=O)Oc3ccc([N+](=O)[O-])cc3)c2)no1	none (no result: Gli-Sufu antag)
O=C(NC[C@H]1CC[C@H]2[C@H](CN2Cc2cccnc2)O1)C1CC1	none (no result: GalR3 antagonist, Gli-Sufu antag, COUP-TFII inh, aDG glyco act)
O=C(O)[C@@H]1[C@@H](CO)[C@@H]2Cn3c(ccc(C4=CCCCC4)c3=O)[C@H]1N2CCc1ccccc1	none (no result: GalR3 antagonist, Gli-Sufu antag, COUP-TFII inh, aDG glyco act)
O=C(c1ccc(Cl)cc1)C1CCCN(Cc2cccc3cccnc23)C1 (stereo not given)	none
CC(=O)c1c(C)n(C2CCCCC2)c2ccc(O)cc12	HIV Env fusion 62, COUP-TFII inh 51 | VP16 Luc counter 17 | COUP-TFII conf inactive
O=c1[nH]c(=O)n(Cc2ccccc2Cl)c(O)c1/C=C1/C=CC=N1	none
C[C@@H]1O[C@@H](O[C@H]2C[C@@H](O)[C@]3(CO)[C@H]4[C@H](O)C[C@]5(C)[C@@H](C6COC(=O)C6)CC[C@]5(O)[C@@H]4CC[C@]3(O)C2)[C@H](O)[C@H](O)[C@H]1O (stereo not given in full)	GalR3 antagonist 22, COUP-TFII inh 68 | VP16 Luc counter 21 | COUP-TFII conf 59
S=C(NCCc1ccccc1)N1Cc2ccc(Br)cc2-n2nncc2C1	none (no result: Gli-Sufu antag)
COc1ccc(C(O)(c2cncnc2)C2CC2)cc1 (stereo not given)	none (no result: GalR3 antagonist, Gli-Sufu antag, COUP-TFII inh, aDG glyco act)
COC(=O)[C@H]1[C@H](CO)[C@H]2Cn3c(ccc(-c4ccc(F)cc4)c3=O)[C@@H]1N2Cc1cccnc1	none (no result: GalR3 antagonist, Gli-Sufu antag, COUP-TFII inh, aDG glyco act)
COc1cc(C(=O)N/N=C/C23CC[C@@H](O)CC2(O)CC[C@@H]2[C@@H]3CCC3(C)C(C4=CC(=O)OC4)CCC23O)ccc1O (stereo not given in full)	none
CC(=O)c1c(C)n(Cc2ccccc2)c2ccc(O)cc12	none
CC(=O)OC1CC(OC2C(O)CC(OC3C(O)CC(OC4CCC5(C)C(CCC6C5CCC5(C)C(C7=CC(=O)OC7)CCC65O)C4)OC3C)OC2C)OC(C)C1OC1OC(CO)C(O)C(O)C1O (stereo not given)	GalR3 antagonist 22, HIV Env fusion 69, COUP-TFII inh 77 | VP16 Luc counter 56 | COUP-TFII conf 78
COC(=O)C1=C(c2ccc(-c3ccccc3)c(F)c2)C[C@@H]2CC[C@H]1N2C(=O)NCCOc1ccc(OC)cc1	COUP-TFII inh 40 | VP16 Luc counter inactive | COUP-TFII conf inactive
COC(=O)c1ccc(C(C(=O)NC2CCCCC2)N(CCN2CCOCC2)C(=O)Cc2cccs2)cc1 (stereo not given)	none
COC(=O)[C@H]1[C@H](CO)[C@H]2Cn3c(ccc(-c4ccccc4F)c3=O)[C@@H]1N2CC1CCCC1	none (no result: GalR3 antagonist, Gli-Sufu antag, COUP-TFII inh, aDG glyco act)
C=C(CO)CC1CC(O)[C@]2(C)OC3CC4OC5C[C@]6(C)O[C@]7(C)CCC8OC9C[C@]%10(C)OC%11C(C)=CC(=O)OC%11CC%10OC9C[C@@H](C)C8OC7CC6O[C@]5(C)C/C=C\C4OC3CC2O1 (stereo not given in full)	none
C[C@]12CC[C@@H](O)CC1=CCC1C2CC[C@@]2(C)C1CC[C@@H]2O (stereo not given in full)	none (no result: Gli-Sufu antag)
CC1OC(OC2CC(O)C3(CO)C4C(O)CC5(C)C(C6=CC(=O)OC6)CCC5(O)C4CCC3(O)C2)C(O)C(O)C1O (stereo not given)	GalR3 antagonist 39, COUP-TFII inh 84 (no result: HIV Env fusion) | VP16 Luc counter 53 | COUP-TFII conf 80
O=C(c1ccc(Cl)cc1)C1CCCN(Cc2ccc3nonc3c2)C1 (stereo not given)	none
CN(Cc1cccc(-c2cccnc2)c1)C(=O)Oc1ccc([N+](=O)[O-])cc1	HIV Env fusion 134, COUP-TFII inh 51 (no result: Gli-Sufu antag) | VP16 Luc counter inactive | COUP-TFII conf inactive
COc1ccc(CC2NCC(O)C2OC(C)=O)cc1 (stereo not given)	Gli-Sufu antag 86, COUP-TFII inh 88 (no result: HIV Env fusion) | VP16 Luc counter 22 | COUP-TFII conf 82
O=C(c1ccc(Cl)cc1)C1CCCN(Cc2cccc3ncccc23)C1 (stereo not given)	COUP-TFII inh 41 | VP16 Luc counter inactive | COUP-TFII conf 45
C[C@@H]1O[C@@H](O[C@@H]2C=C3CCC4C(CC[C@]5(C)[C@@H](c6ccc(=O)oc6)CC[C@]45O)[C@@]3(C)CC2)[C@H](O)[C@H](O)[C@H]1O (stereo not given in full)	GalR3 antagonist 16, HIV Env fusion 65, COUP-TFII inh 81 | VP16 Luc counter 56 | COUP-TFII conf 82
C[C@@H]1COc2cccc(N3CCN(C)CC3)c2S(=O)(=O)N1	none (no result: Gli-Sufu antag)
Nc1ncnc2c1ccn2[C@@H]1O[C@H](CO)[C@@H](O)[C@H]1O	COUP-TFII inh 64 (no result: HIV Env fusion) | VP16 Luc counter 32 | COUP-TFII conf 51
COC(=O)C12OCC34C(CC5C(C)=C(O)C(=O)CC5(C)C3C(O)C1O)OC(=O)C(OC(=O)/C=C(\C)C(C)C)C24 (stereo not given)	HIV Env fusion 84, Gli-Sufu antag 88, COUP-TFII inh 94 | VP16 Luc counter 20 | COUP-TFII conf 88
CCC(C)C(NC(=O)CCCNC(=O)CCC(=O)OC1O[C@H]2OC3(C)CC[C@H]4[C@H](C)CCC(C1C)C24OO3)C(=O)O (stereo not given in full)	HIV Env fusion 58, COUP-TFII inh 49 (no result: Gli-Sufu antag) | VP16 Luc counter inactive | COUP-TFII conf 46
CCCNS(=O)(=O)c1ccc(OCC(=O)N2CCN(Cc3ccc4c(c3)OCO4)CC2)cc1	none
CC(=O)OC1C(O)C(C)OC(OC2C(OC(=O)C3CCC4C(C3)OC3(CC(OC(=O)/C=C/c5ccccc5)C(C)CO3)C43CO3)OC(C)C(O)C2OC(C)=O)C1O (stereo not given)	HIV Env fusion 72, Gli-Sufu antag 90, COUP-TFII inh 91 | VP16 Luc counter 23 | COUP-TFII conf 87
CCCCn1c(NC(=O)c2ccco2)c(C(=O)OCC)c2nc3ccccc3nc21	COUP-TFII inh 44 (no result: HIV Env fusion) | VP16 Luc counter inactive | COUP-TFII conf inactive
C=C1C(=O)O[C@@H]2C[C@@H](C)[C@@H]3C=CC(=O)[C@@]3(C)[C@@H](O)[C@H]12	Gli-Sufu antag 97, COUP-TFII inh 97 (no result: GalR3 antagonist, HIV Env fusion) | VP16 Luc counter 84 | COUP-TFII conf 99

Screens deposited in PubChem by several laboratories.
